Several values for one entry are separate records, joined by “and”; a condition that tells them apart may be missing. Equal values may be shown once. The campaign covered roughly 18,000 compounds. About 1,200 (6.7%) were called active. Another 16% or so got no clear call; they are omitted. The call rests on the fitted dose curve; tested in HEK293 cells. The sample as a whole holds a higher share of actives than the screen did. Bridge positions count the residues as written; N and C are the ends. Peptide text beside a SMILES is read from it.
Assay: qHTS for Inhibitors of binding or entry into cells for Marburg Virus
Details: Marburg virus pseudotype entry/binding inhibition, cell-based; series mostly up to 49.2 µM; activity change, negative = inhibition: at the top concentration
On the % scale 0 is the no-effect control and ±100 the full control effect; potency means the concentration at half of the fitted maximal effect.

Compound	activity change, negative = inhibition	Potency
COc1ccc(-c2nc3c(c4c2C[C@H](c2ccccc2)OC4)CN(C(=O)C2CC2)CC3)c(C)c1	-29.5% [at 8.59 µM] (inactive) and -8.72% [at 8.59 µM] (inactive)	–
CCCC[C@]12Cc3cc(C#N)ccc3[C@H](O1)c1c(cc(-c3ccccc3)oc1=O)O2	9.58% [at 8.59 µM] (inactive)	–
COC(=O)C(C(=O)OC)[C@@H](NC=O)c1ccccc1	-11% (inactive)	–
NC[C@@H]1O[C@H](O[C@@H]2[C@H](O[C@@H]3O[C@H](CO)[C@@H](COC[C@H]4O[C@@H](CN)[C@@H](O)[C@@H](O)[C@@H]4N)[C@@H]3O)[C@@H](O)[C@@H](N)C[C@H]2N)[C@@H](N)[C@H](O)[C@@H]1O	2.02% [at 17.8 µM] (inactive)	–
COCOCCn1cc(CN2CCS(=O)(=O)N(Cc3ccc(-c4cccc(N(C)C)c4)cc3)C(CC(C)C)C2=O)nn1 (stereo not given)	4.51% (inactive)	–
Clc1ccc(C(Cn2ccnc2)OCc2ccsc2Cl)c(Cl)c1 (stereo not given)	7.18% (inactive)	–
CC(C)=CCC[C@]1(C)[C@@H](CC=C(C)C)C[C@@]2(CC=C(C)C)C(=O)[C@]1(C(=O)C(C)C)C(=O)C(CC=C(C)C)=C2O	–	15.8 µM (active)
CNCC[C@H](Oc1ccc(C(F)(F)F)cc1)c1ccccc1	–	3.98 µM (active) and 8.91 µM (active)
COc1ccc([C@@H](NC(=O)C(F)(F)F)C2CCCC=C2c2ccccc2)cc1OC (stereo not given in full)	2.89% [at 8.59 µM] (inactive)	–
C=CCN1C(=O)N(Cc2ccccc2)c2ccccc2S1(=O)=O	11% (inactive)	–
C[C@@H](O)[C@@H]1NC(=O)[C@H](CCCCN)NC(=O)[C@H](Cc2c[nH]c3ccccc23)NC(=O)[C@H](Cc2ccccc2)NC(=O)[C@H](Cc2ccccc2)NC(=O)[C@H](CC(N)=O)NC(=O)[C@H](CCCCN)NC(=O)[C@@H](NC(=O)[C@@H]2CCCN2)CSSC[C@@H](C(=O)N[C@@H](CCCCN)C(=O)O)NC(=O)[C@H](CO)NC(=O)[C@H](CO)NC(=O)[C@H](Cc2ccccc2)NC1=O (H-PCKNFFWKTFSSCK-OH; disulfide 2-13)	9.81% (inactive)	–
CCCCN1CC(COc2ccccc2)Oc2cccc(F)c2S1(=O)=O (stereo not given)	21.2% (inactive)	–
C[C@@H]1[C@@H](c2ccccc2)Oc2c(Cl)cccc2S(=O)(=O)N1Cc1ccc(Cl)cc1	19.7% (inactive)	–
CCN1C(=NCc2cc(OC)c(OC)c(OC)c2)NC(c2cccc(C(F)(F)F)c2)C(C(=O)OC)=C1C (stereo not given)	12.8% [at 8.59 µM] (inactive)	–
O=C(Nc1cccc(C(=O)N2CCCC2)c1)c1ccccc1	18.3% (inactive)	–
CC[C@H]1C[C@H](C=CCC(C(=O)OC)C(=O)OC)OP(=O)(OC)O1 (stereo not given in full)	30.3% (inactive)	–
COc1ccc(C2=C(N3CCc4ccccc43)C(=O)NC2=O)cc1	28.3% (inactive)	–
C=C[C@](C)(O)CCC1C(=C)CCC2[C@@](C)(CO)CCC[C@@]12C (stereo not given in full)	1.45% (inactive)	–
COc1ccc([C@]23Cc4cc(OC)c(OC)cc4[C@H](O2)c2c(cc(C)oc2=O)O3)cc1	8.88% [at 8.59 µM] (inactive)	–
CC1=C(/C=C/C(C)=C/C=C/C(C)=C/C=C/C=C(C)/C=C/C=C(C)/C=C/C(=O)[C@]2(C)C[C@@H](O)CC2(C)C)C(C)(C)C[C@H](O)C1	10.2% (inactive)	–

Compound	activity change, negative = inhibition	Potency
COC(=O)CC1c2ccccc2C(Cc2ccc(OC)cc2)=C(C)N1C(=O)OC (stereo not given)	0.314% [at 8.59 µM] (inactive) and -19% [at 8.59 µM] (inactive)	–
CC(Nc1oc(-c2ccccc2)nc1-c1ccccc1)c1ccccc1 (stereo not given)	inactive	–
CCOC(=O)C1=C(C(=O)OCC)C(C(=O)OCC)N(S(=O)(=O)C(F)(F)F)c2ccccc21 (stereo not given)	4.82% (inactive)	–
CC(C)[C@@H](CC(=O)N[C@@H]1CCNC[C@H]1C(=O)N[C@H](CC(=O)N[C@@H](CCC(=O)O)CC(=O)O)Cc1ccccc1)NC(=O)C[C@H](CO)NC(=O)[C@@H]1CNCC[C@H]1N	1.1% (inactive)	–
C[C@H]1[C@H](c2ccccc2)Oc2cc(Br)ccc2S(=O)(=O)N1Cc1cccc(F)c1	-22.6% (inactive)	–
CCCCC/C=C\CC1OC1CCCCCCCC(=O)O (stereo not given)	inactive	–
COC(=O)C1=C(C(=O)OC)[C@@H]2N(C)c3ccccc3[C@@]23C[C@@H](C(=O)OC)N(C(=O)c2ccco2)C3=N1	74% [at 8.59 µM] (inactive)	–
FCOC(C(F)(F)F)C(F)(F)F	22.4% (inactive)	–
COc1ccc2c(c1)CO[C@H]([C@H](O)CBr)[C@H]2C=Cc1ccccc1	-15.4% [at 8.59 µM] (inactive)	–
CCCCC/C=C\C[C@H](O)/C=C/C=C/C=C/[C@@H](O)CCCC(=O)O	2.42% (inactive)	–
COc1ccc(-c2c(C)cc3oc(=O)cc(-c4ccccc4)c3c2C)cc1F	0.588% (inactive)	–
CCCCC[C@H](O)/C=C/[C@@H]1[C@@H](CC(=O)CCC(=O)O)[C@@H](O)C[C@H]1O	-3.98% (inactive)	–
Cc1ccc(-c2ccc(C(=O)N3CCc4nnc(CNC(=O)c5ccccc5)n4CC3)cc2)cc1	-24% (inactive)	–
C=C(C)C1CC=C(C)C(O)C1 (stereo not given)	0.898% (inactive)	–
COCOc1cc(OC)ccc1C(=O)/C=C/c1ccc([N+](=O)[O-])cc1	3.69% (inactive)	–
N#Cc1ccc2c(c1)C[C@]1(CCCCN3C(=O)c4ccccc4C3=O)OC3=C(C(=O)OC4(CCCCC4)C3)[C@H]2O1	9.87% [at 8.59 µM] (inactive)	–
O=c1c(CN2CCOc3ccc(CN4CCC(Oc5cccnc5)CC4)cc3C2)coc2ccccc12	–	11.2 µM (active)
CCOC(=O)[C@@]12C3[C@@H](CCN3C(=O)N[C@@H]1c1ccccc1)[C@@H]2C (stereo not given in full)	-11.3% [at 8.59 µM] (inactive)	–
CO/N=C(\C(=O)N[C@@H]1C(=O)N2C(C(=O)O)=C(C[N+]3(C)CCCC3)CS[C@H]12)c1csc(N)n1	19.5% (inactive)	–
Cc1ccccc1-c1ccc(C(=O)O)s1	50.9% [at 107 µM] (inactive)	–
